Hits are enriched below; roughly 1.1% of the tested compounds scored in any of these assays.
NCOA2 inhibitor: human SRC2 (NCOA2) inhibition | Q15596 | HEK293 GAL4-SRC2 luciferase reporter, luminescence | inhibition, % at 9 µM | 370,000 tested, 0.17% active | AID 651957;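 active = inhibition above the mean inhibition of all tested compounds plus 3 SD, set per campaign, cut at about 52% in these data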
NR5A2 inv ag: suppresses constitutive activity of human LRH-1; O00482; HEK293T StAR-luciferase reporter, LRH-1 transfected, 24 h; inhibition, % at 3.6 µM; 360,000 tested, 0.13% active; AID 602396;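 active = inhibition above the mean inhibition of all tested compounds plus 3 SD, cut at about 73% in these data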
Target sequence (O00482 whole entry, looked up): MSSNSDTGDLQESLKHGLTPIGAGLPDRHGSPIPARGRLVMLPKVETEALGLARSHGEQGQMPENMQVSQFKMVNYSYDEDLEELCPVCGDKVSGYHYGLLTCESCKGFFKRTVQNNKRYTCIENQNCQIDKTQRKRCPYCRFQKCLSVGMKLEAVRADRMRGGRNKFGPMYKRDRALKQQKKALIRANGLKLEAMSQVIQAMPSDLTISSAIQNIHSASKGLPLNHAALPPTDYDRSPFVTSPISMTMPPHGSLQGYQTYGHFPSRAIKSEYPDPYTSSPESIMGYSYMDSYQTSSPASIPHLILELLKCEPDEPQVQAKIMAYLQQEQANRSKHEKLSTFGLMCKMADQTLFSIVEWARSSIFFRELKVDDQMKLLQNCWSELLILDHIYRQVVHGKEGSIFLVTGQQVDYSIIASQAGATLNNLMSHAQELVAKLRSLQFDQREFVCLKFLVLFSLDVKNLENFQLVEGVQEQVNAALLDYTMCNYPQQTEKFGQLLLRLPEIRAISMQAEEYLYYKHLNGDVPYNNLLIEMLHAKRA
NCOA3 inh: human NCOA3 inhibition; inhibition, % at 3.6 µM; 360,000 tested, 0.17% active; HEK293 GAL4-SRC3 luciferase reporter, luminescence; Q9Y6Q9;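 active = inhibition above a per-campaign cutoff, the mean of all compounds plus 3 SD, cut at about 60% in these data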;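 note: higher means less SRC3-driven luciferase light from the GAL4 reporter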
NR2F2 inh: NR2F2 (human) inhibition, primary screen; 370,000 tested, 0.7% active; P24468; HEK293T NGFI-A luciferase reporter, luminescence; inhibition, % at 8.6 µM;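 active = inhibition above a per-plate cutoff, mean inhibition of test wells between control levels plus 3 SD, cut at about 38% in these data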;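 note: cells cotransfected with COUP-TFII expression vector driving the NGFI-A reporter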
GalR3 antagonist: blocks the human galanin receptor 3; O60755; HEK293 GalR3-CNG cAMP membrane potential fluorescence; galR3 body fused to GalR1 C-terminus; inhibition, % at 3 µM; 360,000 tested, 0.44% active;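 active = inhibition above the screen-wide average plus 3 SD, cut at about 13% in these data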;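 note: forskolin and galanin both at EC90 stimulate the cells; cAMP rise reported by CNG channel membrane potential dye signal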
NCOA1 inh: inhibits human SRC1 coactivator; HEK293 GAL4-SRC1 luciferase reporter, luminescence; AID 588354; 360,000 tested, 0.12% active; inhibition, % at 3.6 µM;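 active = inhibition above the campaign mean plus 3 SD, with each screening campaign given its own cutoff, cut at about 60% in these data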
Gal4-VP16 ctr: counter-screen for COUP-TFII antagonists: inhibitors of VP16; inhibition, % at 8.5 µM; 2,500 tested, 25% active; HEK293 Gal4-VP16 luciferase reporter, luminescence; shares compounds with NR2F2 inh; in the data active = inhibition above about 13%
COUP-TFII conf: COUP-TFII (NR2F2) inhibition, confirmation assay. inhibition, % at 8.5 µM. HEK293 NGFI-A luciferase reporter, luminescence. shares compounds with NR2F2 inh. 2,500 tested, 45% active;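 active = mean inhibition over three repeats above a set limit taken from the earlier primary screen, cut at about 38% in these data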
Hits are given with their value; – = inactive; · = no result shown.

SMILES | NCOA2 inhibitor | NR5A2 inv ag | NCOA3 inh | NR2F2 inh | GalR3 antagonist | NCOA1 inh | Gal4-VP16 ctr | COUP-TFII conf
CN(Cc1cccc2cnccc12)C(=O)c1cc(COc2ccc(F)cc2F)on1 | – | – | – | 45 | – | – | – | –
CN(C(=O)OC(C)(C)C)c1ccc(-c2nc3ccccc3s2)cc1 | 85 | 85 | 87 | 97 | – | 86 | 87 | 107
Cc1ccc(S(=O)(=O)c2cccc(S(=O)(=O)N3CCCC3)c2)cc1S(=O)(=O)N1CCCC1 | – | – | – | 61 | – | – | – | –
Cc1csc2ncnc(N3CCN(C(=O)Nc4ccc(OC(F)(F)F)cc4)CC3)c12 | – | – | – | 39 | – | – | – | –
C=CCN1[C@@H](C)COc2cc(F)ccc2S1(=O)=O | – | · | · | – | · | · | · | ·
CCN1/C(=C/C=C/c2oc3ccc(-c4ccccc4)cc3[n+]2CC)Oc2ccc(-c3ccccc3)cc21 | – | – | – | 84 | – | – | 40 | 94
O=S(=O)(CC1NCc2cc(F)ccc21)NCCc1ccccc1 (stereo not drawn) | – | · | · | – | · | · | · | ·
Cc1ccc(Oc2cc([N+](=O)[O-])cc3c2C(=O)Nc2ccccc2O3)cc1 | – | – | – | 38 | – | – | – | –
CC(C)CCCCCCCCCCCCC(=O)NCC(=O)NC1C(C)OC(Nc2ncnc3nc[nH]c23)C(O)C1O (stereo not drawn) | – | 88.2 | 91.1 | 77.5 | – | 86.9 | 14.4 | 81.7
O=C(c1cc(COc2cccc(C(F)(F)F)c2)on1)N1CCC(c2ccccc2)CC1 | – | – | – | – | – | – | · | ·
CC(=O)c1cccc(NC(=O)N2CCCCCC2)c1 | – | – | – | – | – | – | · | ·
CC(C)Nc1ncnc2ccc(Br)cc12 | – | – | 62 | 53 | – | 66 | 19 | 45
Cc1ccc(S(=O)(=O)N2CCC(c3nc4ccccc4o3)CC2)s1 | – | · | · | – | · | · | · | ·
Cc1ccc(-c2noc(CCCC(=O)NC3CCCC3)n2)cc1 | 53 | – | – | 48 | – | – | 16 | –
Cc1ccc(-c2cc3c(N=O)c4ccccc4c-3n[nH]2)cc1 | 61 | – | 73 | 84 | – | 69 | 37 | 86
Nc1[nH]c(C(=O)c2ccccc2)c(-c2ccc(Br)cc2)c1C(=O)N1CCN(CCO)CC1 | · | · | · | – | · | · | · | ·
CCCc1nc2c(=O)n(C)c(=O)nc-2n(C)n1 | 67 | 89 | 90 | 68 | – | 87 | 37 | 60
Cc1ccc(C(=O)N2CCCC(CCC(=O)N3CCN(c4ccccn4)CC3)C2)cc1C (stereo not drawn) | – | – | – | – | – | – | · | ·
CCOc1cc(/C=N/NC(N)=S)cc(Br)c1OCc1ccccc1C | · | – | – | · | · | – | · | ·
O=C(NCc1cccnc1)c1ccc(COc2ccc(Cl)cc2)cc1 | – | – | – | 66 | – | – | – | –
COC(=O)[C@]12C[C@H](CC(=O)NCc3ccccc3)C(=O)N(CCc3ccc(OC)c(OC)c3)C1=C[C@H](COCc1ccccc1)O[C@@H]2C | – | · | · | – | · | · | · | ·
CC[n+]1ccc(/C=C/c2c[nH]c3ccccc23)cc1 | – | – | – | 50.7 | – | – | – | –
COc1ccc(NC(=O)C2(C)Cc3c(-c4ccccc4)ccnc3O2)cn1 (stereo not drawn) | – | – | – | – | – | – | · | ·
O=C(Nc1ccc(Oc2ccccc2)cc1)C1CCCN1S(=O)(=O)c1cccc2cccnc12 (stereo not drawn) | – | · | · | 41.8 | · | · | – | –
CN1Cc2nnn(Cc3ccccc3)c2-c2cc(N3CCCC3)ccc2S1(=O)=O | – | · | · | – | · | · | · | ·
SMILES | NCOA2 inhibitor | NR5A2 inv ag | NCOA3 inh | NR2F2 inh | GalR3 antagonist | NCOA1 inh | Gal4-VP16 ctr | COUP-TFII conf
CN(C)c1ccc(C(=S)Nc2ccccc2)cc1 | – | – | – | 46 | – | – | – | –
CC(=O)Nc1cc(NC(C)=O)cc(C(=O)OCC(=O)c2ccc3c(c2)NC(=O)CO3)c1 | – | – | – | – | – | – | · | ·
O=c1c2[nH]c3ccccc3c2ncn1CCC1=CCCCC1 | – | – | – | – | – | – | · | ·
Cc1cc(C)c2c(N)c(C(=O)Nc3ncc(C)s3)sc2n1 | 77 | – | – | 74 | – | – | 35 | 67
CN(C)NC1=CC(=[N+]2CCCC2)CC(C)(C)C1 | – | – | – | – | – | – | · | ·
CC(C)[C@H](NC(=O)OC(C)(C)C)C(=O)N1CCC(Oc2cccnc2)CC1 | – | · | · | – | · | · | · | ·
